KB-V1 MDR tox: qHTS assay for MDR1-selective chemotherapeutics: Primary screen using the drug-selected MDR subline cells KB-V1. Potency, µM (highest dose often 46.1 µM), actives largely listed as cytotoxic. AID 1347076, 2019. KB-V1 MDR cells viability, CellTiter-Glo, 72 h. actives 3.4% (n = 400,000); also: nearly all actives have a fitted effect of over 60% in size
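Readout: CellTiter-Glo luminescence, 10 min after addition. Cells: KB-V1 MDR subline, 72 h at 37 degrees C with compound. Analysis: corrected, normalized data fitted to concentration-effect curves.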
MCF10A rerep: A quantitative high throughput screen for small molecules that induce DNA re-replication in MCF 10a normal breast cells. MCF 10A DNA re-replication, Hoechst nuclear intensity, 48 h. Potency, µM (highest dose often 46.1 µM), most hits filed as activators. actives 2.9% (n = 350,000); also: nearly all actives have a fitted effect of over 50% in size
SW480 rerep: A quantitative high throughput screen for small molecules that induce DNA re-replication in SW480 colon adenocarcinoma cells | actives 1.8% (n = 340,000) | Potency, µM (doses to about 46.1 µM), hits mostly activators | SW480 DNA re-replication, Hoechst DNA content imaging, 48 h | AID 624297, 2012; also: nearly all actives have a fitted effect of over 55% in size
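Image-based read-out: total Hoechst fluorescence of nuclei (405 nm excitation, 500-530 nm emission), with hits raising the fraction of high-intensity nuclei. SW480 colon cells incubated 48 hr with compounds at 37 C.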
ELG1 repair inh: qHTS screen for small molecules that inhibit ELG1-dependent DNA repair in human embryonic kidney (HEK293T) cells expressing luciferase-tagged ELG1; Potency, µM (titrated, usually from 46.1 µM), actives largely listed as inhibitors; HEK293T ELG1-luciferase reporter, luminescence, 16 h; DNA damage induced by 5-fluorouridine; actives 2.3% (n = 330,000); also: nearly all actives have a fitted effect of over 55% in size
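In this reporter screen, reduction of luminescence relative to DMSO vehicle indicated activity. Compounds and 5-fluorouridine were added together to 2,000 cells per well, incubated for 16 hr at 37 °C, then developed with ONE-Glo.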
KB-3-1 tox: qHTS assay for MDR1-selective chemotherapeutics: Primary screen using the parental adenocarcinoma cell KB-3-1; Potency, µM (highest dose often 46.1 µM), hits mostly cytotoxic; AID 1347075, 2019; actives 1.4% (n = 400,000); KB-3-1 viability, CellTiter-Glo ATP luminescence, 72 h; also: nearly all actives have a fitted effect of over 60% in size
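KB-3-1 cells, DMEM (no phenol red) + 10% FBS; compound by pin transfer, 72 h, 37 °C. Readout: CellTiter-Glo luminescence after 10 min. Data normalized, curve-fitted.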
Large screens that a line does not name were inactive. A selection: hits, their analogues and other compounds. The true share with any hit is near 8.2%. Calls follow the shape of the dose curve; as a rule, active = well fitted curve in the direction sought with a large enough effect; inconclusive = small, poorly fitted or top-dose-only effect, or another doubt; inactive = no such curve, though single readings can be large; an effect the other way counts as inactive or inconclusive.

Cn1nc(C(=O)Nc2ccc(-n3cnnn3)cc2)c2ccccc2c1=O	ELG1 repair inh inconclusive
Cc1ccc(C)c(S(=O)(=O)N2CCCOC2CNC(=O)C(=O)NCCC2=CCCCC2)c1 (stereo unspecified)	KB-V1 MDR tox 5.2µM, ELG1 repair inh inconclusive
CCOC(=O)c1c(NC(=O)CSc2ccccc2C(=O)O)sc(C)c1C	none
CC(C)C(=O)NC(c1ccco1)c1c(O)ccc2ccccc12 (stereo unspecified)	MCF10A rerep 21µM
CCOC(=O)c1ccc(Nc2nc(-c3cccnc3)nc3ccccc23)cc1	MCF10A rerep 18µM, SW480 rerep inconclusive, ELG1 repair inh inconclusive
CC(=O)Nc1ccc(NC(=O)C(C)Oc2ccc(Cl)cc2Cl)cc1 (stereo unspecified)	SW480 rerep inconclusive
O=C(Nc1ncccc1O)c1ccc2c(c1)OCCO2	KB-V1 MDR tox inconclusive, ELG1 repair inh inconclusive, KB-3-1 tox 4.11µM
CNc1ccc(/C=C2\C=Cc3ccccc32)cc1Br	none (no result: MCF10A rerep, SW480 rerep, ELG1 repair inh)
Nc1ncnn1Cc1ccccc1	none (no result: MCF10A rerep, SW480 rerep, ELG1 repair inh)
COC(=O)C1=C(Nc2ccc(C)cc2)C=C(C)C(C(=O)OC)C1c1cccc(OC)c1 (stereo unspecified)	MCF10A rerep inconclusive, SW480 rerep 23µM, ELG1 repair inh inconclusive, KB-3-1 tox inconclusive
Cc1cccc(NC(=O)Cn2c(=O)n(CCCCCC(=O)NCc3ccccc3)c(=O)c3sccc32)c1	none (no result: MCF10A rerep, SW480 rerep, ELG1 repair inh)
CC(C)(C)C(=O)Nc1nc2cc3c(cc2s1)OCO3	SW480 rerep 3.3µM, ELG1 repair inh inconclusive
Cc1ccc(C(=O)N2CC(=O)Nc3ccc(F)cc3C2c2ccccc2)cc1[N+](=O)[O-] (stereo unspecified)	KB-V1 MDR tox 15µM, ELG1 repair inh inconclusive
COCCN1C[C@@H](CO)O[C@@H](n2cnc3c(NC4CCC4)ncnc32)C1	none (no result: MCF10A rerep, SW480 rerep, ELG1 repair inh)
Cc1cc(C)c2nc(NC(=O)c3ccc(OCC4CCCO4)cc3)sc2c1 (stereo unspecified)	none
CCOc1ccc(-c2cn3ccccc3n2)cc1[N+](=O)[O-]	KB-V1 MDR tox inconclusive, MCF10A rerep 20.6µM, SW480 rerep inconclusive, ELG1 repair inh inconclusive
O=C(c1cccc(Oc2ccc([N+](=O)[O-])cc2Cl)c1)N1CCCCC1	ELG1 repair inh 23µM
CCOC(=O)N1CCN(S(=O)(=O)c2ccc(C(=O)NNc3nc4cc(C)cc(C)c4s3)cc2)CC1	MCF10A rerep inconclusive, SW480 rerep inconclusive, KB-3-1 tox 4.1µM
CCCCCCCC(=O)NNC(=O)c1c(O)c2ccccc2n(CC)c1=O	KB-V1 MDR tox 18.4µM, MCF10A rerep inconclusive, SW480 rerep inconclusive, KB-3-1 tox inconclusive
COc1ccc(NC(=S)NC23CC4CC(CC(C4)C2)C3)cc1OC	KB-V1 MDR tox inconclusive, KB-3-1 tox inconclusive
CC(=O)Oc1ccccc1Cn1c(C)c(C(=O)N(C)Cc2ccc(F)cc2)sc1=O	KB-V1 MDR tox 18µM, KB-3-1 tox inconclusive (no result: MCF10A rerep, SW480 rerep, ELG1 repair inh)
COc1cc2nc(SCc3ccc(C(F)(F)F)cc3)n(Cc3cccs3)c(=N)c2cc1OC	none
Cc1nc2c(O)cccc2cc1CO	none
COc1ccc(NC(=S)NC2CCCCCC2)c(OC)c1	KB-V1 MDR tox 18µM, KB-3-1 tox inconclusive
COC(=O)c1cc2c(ccn2-c2ccc(F)cc2)n1C(C)C	MCF10A rerep inconclusive
COc1cc(C)cc(OC)c1OCC(=O)Nc1cc(C)on1	KB-V1 MDR tox 21µM
Cc1nn(C)cc1CN1CCCC(C(=O)c2ccc(-c3ccccc3)cc2)C1 (stereo unspecified)	ELG1 repair inh inconclusive
CCCC1C(=O)Nc2ccccc2N1C(=O)c1ccc(C(C)(C)C)cc1 (stereo unspecified)	MCF10A rerep 26µM, SW480 rerep inconclusive, ELG1 repair inh inconclusive
CCCCCn1c(CN2CCN(Cc3ccccc3)CC2)nc2c1c(=O)n(C)c(=O)n2C	KB-V1 MDR tox inconclusive, ELG1 repair inh 20.6µM
COCCn1c(C)cc(C(=O)COC(=O)c2ccc(Cl)c(S(N)(=O)=O)c2)c1C	KB-V1 MDR tox 23µM, ELG1 repair inh inconclusive
CC1CC(NC(=O)c2cc3c(=O)n4ccccc4nc3n2C)CC(C)(C)C1 (stereo unspecified)	KB-V1 MDR tox inconclusive, MCF10A rerep 10µM, SW480 rerep 10µM, ELG1 repair inh inconclusive
Nc1ccc(-c2nc3ccccc3[nH]2)cc1	MCF10A rerep inconclusive, ELG1 repair inh inconclusive
CCN(C[C@H]1N[C@@](CC)(C(=O)OC)[C@H]2C(=O)N(Cc3ccccc3)C(=O)[C@@H]12)C(=O)c1ccc(C)cc1	KB-V1 MDR tox inconclusive, SW480 rerep inconclusive, ELG1 repair inh 8.2µM
CCOc1ccc(C(=O)/C=C/c2cn(CN3CCN(C)CC3)c3ccccc23)cc1	MCF10A rerep 10µM, SW480 rerep inconclusive, ELG1 repair inh inconclusive
O=C1Cc2cc(S(=O)(=O)N3CCN(c4ccc(F)cc4)CC3)ccc2N1	none (no result: MCF10A rerep, SW480 rerep, ELG1 repair inh)
O=C(Nc1ccccc1C(=O)N1CCCCC1)c1cc(F)c(F)cc1Cl	none (no result: KB-V1 MDR tox, KB-3-1 tox)
COC(=O)c1c(F)c(F)c(N2CCOCC2)c(F)c1F	none
Cc1ccccc1NC(=O)Cc1nc(COC(=O)c2cccc(O)c2)cs1	KB-V1 MDR tox inconclusive
O=[N+]([O-])c1cccnc1N1CCN(Cc2ccc3c(c2)OCO3)CC1	none
O=C(Nc1nnc(-c2cccs2)o1)c1ccc(S(=O)(=O)N2CCOCC2)cc1	KB-V1 MDR tox inconclusive, MCF10A rerep inconclusive, ELG1 repair inh 21µM, KB-3-1 tox inconclusive
NC(=O)C1CCN(c2nccc(-c3ccc4c(c3)OCCCO4)n2)CC1	none (no result: MCF10A rerep, SW480 rerep, ELG1 repair inh)
CC(C)(C)NC(=O)C(c1ccc(-c2ccccc2)cc1)n1c(=O)c(-c2cc3ccccc3[nH]2)nc2ccccc21 (stereo unspecified)	KB-3-1 tox inconclusive (no result: MCF10A rerep, SW480 rerep, ELG1 repair inh)
Cc1ccc(/C=C/C(=O)N2CCN(c3ccc(F)cc3)CC2)o1	KB-V1 MDR tox 18.4µM, MCF10A rerep inconclusive, KB-3-1 tox inconclusive
CCN(CC)C(=O)c1sc(NC(=O)c2nc3ncccn3n2)c(C(=O)OC)c1C	none (no result: MCF10A rerep, SW480 rerep, ELG1 repair inh)
CCOC(=O)c1cccc(-n2c(-c3ccc(OC)cc3)nc3nc4ccccc4nc32)c1	ELG1 repair inh 10.3µM (no result: KB-V1 MDR tox, MCF10A rerep, SW480 rerep, KB-3-1 tox)

Screening data from PubChem.
